dFosB act – activators of delta FosB homodimer, primary screen, biochemical, fluorescence polarization, TAMRA-CDK5 oligo, single point. Protein FosB (Mus musculus), P13346. AID 493131, 2011. 340,000 tested, 0.99% active. activation, % at 25 µM. purified delta FosB; percent of positive-control signal above neutral wells;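 active means mean activation above about 17%, with every replicate also reaching it, limit read from the data, passing the limit was not always enough; inconclusive means only one of the two conditions met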
Target sequence (P13346 whole entry, looked up): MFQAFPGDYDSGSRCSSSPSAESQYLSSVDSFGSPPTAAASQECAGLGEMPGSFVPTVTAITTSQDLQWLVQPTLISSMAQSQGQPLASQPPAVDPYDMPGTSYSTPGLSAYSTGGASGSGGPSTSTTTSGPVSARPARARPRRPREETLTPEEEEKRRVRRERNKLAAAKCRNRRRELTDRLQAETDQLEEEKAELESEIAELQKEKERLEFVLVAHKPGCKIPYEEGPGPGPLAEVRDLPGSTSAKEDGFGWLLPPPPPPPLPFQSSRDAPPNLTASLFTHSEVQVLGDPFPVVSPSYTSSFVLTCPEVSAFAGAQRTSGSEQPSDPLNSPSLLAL
HSP90 inh – HSP90 inhibitors, primary screen, cell lysate, luminescence; Rabbit reticulocyte lysate, luciferase refolding luminescence, 3 h; inhibition, % at 5.6 µM; 290,000 tested, 0.91% active;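 active means inhibition above the screen-wide mean plus 3 SD, computed separately per campaign, cut at about 16% in these data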;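 further: 0% = DMSO wells and 100% = 60 µM geldanamycin wells; inhibitors lower the luminescence because luciferase stays unfolded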
MPTP block – mitochondrial permeability transition pore inhibitors, primary screen, biochemical, isolated mouse mitochondria, absorbance. 360,000 tested, 1.4% active. inhibition, % at 10 µM. Ca2+ swelling absorbance, 30 min;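 active means inhibition of 50% or more, scaled per plate between neutral and stimulator controls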;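 further: 0% = DMSO wells given calcium and 100% = 1 mM EGTA wells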
HSF1 inhib – HSF1 inhibitors in luciferase reporter cells, primary screen, cell-based, NIH3T3, luminescence | activity change, negative = inhibition, % at 7.5 µM (by protocol) | NIH3T3-HGL HSE-luciferase, MG132-induced, luminescence 8 h; hits give low values | 300,000 tested, 0.77% active;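 active means more than half of replicate wells show activity change below -50%, luminescence cut by over half; inconclusive means some wells, but at most half, below -50%; inactive means no replicate well below -50%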;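 further: luciferase reports HSF-1 transcriptional activity via heat shock element; 0% = median of DMSO wells and -100% = zero luminescence signal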
Platelet DG rel – inhibitors of platelet dense granule secretion, primary screen, cell-based, MLPCN, human platelets; inhibition, %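 (compounds screened at 7.5 µM in platelet-rich plasma)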; 300,000 tested, 0.22% active; AID 1663, 2009; human platelet-rich plasma, SFLLRN dense granule ATP release, luminescence;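 active means mean replicate score, as percent of positive control, at or above 50; inconclusive means mean below 50 but at least one replicate at or above 50; inactive means mean and every replicate below 50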
HSF-1 act – HSF-1 activators, primary screen, NIH3T3-HGL cells, MG132 stress, luminescence, single point | NIH3T3-HGL HSF-1 luciferase reporter, 8 h; 100% = twice DMSO control signal | activation, % at 9 µM | 300,000 tested, 1.7% active;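 active means mean replicate activation of at least 50% with a set share of replicates each reaching 50%; inconclusive means only one of those two conditions met; inactive means mean below 50% and too few replicates reaching it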;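 further: 0% = median of the neutral control wells and 100% = twice that signal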
Numbers without * were called inactive; ? = inconclusive; nt = no result shown. An excerpt weighted towards active compounds, which were near 4.9% of everything screened.

SMILES | dFosB act | HSP90 inh | MPTP block | HSF1 inhib | Platelet DG rel | HSF-1 act
COc1cc(-c2nc(-c3ccccc3)c(-c3cc([N+](=O)[O-])ccc3C)[nH]2)cc(OC)c1OC | 7.4 | 3.0 | 3.2 | 10.7 | -1.3 | 4.7
CC(C)Nc1nc(Cl)nc(N(C#N)CN2C(=O)c3ccccc3C2=O)n1 | -11.1 | -0.2 | -15.1 | 153.3 | -11.2 | 204.0*
N/C(=N\N=C\c1cccc(O)c1)c1nonc1N | -8.6 | 29.2* | 2.2 | 15.6 | 70.1* | 49.4
CC(C)NC(=O)COc1coc(CN2CCN(c3ccccc3)CC2)cc1=O | 2.7 | 2.4 | -2.1 | -52.8* | 2.7 | -63.4
O=C(c1cc2ccccc2o1)N1CCN(S(=O)(=O)/C=C/c2ccccc2)CC1 | -9.7 | -4.2 | 0.0 | -4.8 | -1.8 | 4.8
CCCNC(=O)c1nc(C)n(-c2cc(Cl)ccc2Cl)n1 | -1.0 | -2.0 | -0.6 | -0.5 | 4.0 | -5.9
C/C(=N/NC(=O)c1cccs1)c1ccco1 | -2.3 | 5.6 | 0.5 | 13.5 | 18.2 | 55.6*
O=C(Nc1ccccc1-c1nc2ccccc2[nH]1)c1ccc(N2C(=O)CCC2=O)cc1 | 2.5 | -0.3 | -2.1 | -0.5 | 8.4 | 9.7
N#Cc1ccccc1CSc1nnc(-c2ccncc2)o1 | 1.4 | 3.1 | -0.1 | 25.0 | -5.1 | 59.9*
CN(C)c1cccc(C(=O)OCCNC(=O)c2cccc(S(=O)(=O)N3CCOCC3)c2)c1 | -11.3 | -7.0 | 2.6 | 28.0 | -1.9 | 58.8*
COC(=O)c1ccc(CNC(=O)C(NC(=O)c2ccco2)C(C)C)cc1 (stereo not drawn) | -3.4 | -5.7 | -0.4 | -58.3* | -1.1 | -66.4
CCCCC1C(=O)CC[C@H]2[C@@H]1CC(=O)[C@@H]2C/C=C\CCCC(=O)O (stereo partly drawn) | -4.0 | -0.6 | 1.9 | 40.0 | 0.1 | 71.6*
O=Cc1ccc(-c2nc3ccccc3s2)o1 | -3.6 | 13.0 | 10.1 | 35.9 | 5.9 | 63.3*
CCOC(=O)CSc1nc2cc(OC)ccc2cc1C#N | -5.8 | -3.5 | 0.3 | 8.0 | 5.7 | 31.1
O=[N+]([O-])c1ccc(Nc2cccc(F)c2)nc1 | -4.0 | 0.5 | 6.5 | 0.2 | 1.8 | 5.7
CC(C)(C)C(=O)NC(=S)NCc1ccccc1 | 2.2 | 7.1 | -3.9 | -3.4 | 11.1 | 0.0
Cc1ccc(S(=O)(=O)NNC(=O)c2cnn(-c3ccc(Cl)cc3)c2C(F)(F)F)cc1 | -12.1 | 0.6 | 23.2 | 32.3 | -1.0 | 60.8*
COc1cccc(/C=N/Nc2nc3ccccc3[nH]2)c1O | -7.6 | 1.4 | 5.1 | 31.1 | 5.6 | 48.8
COC(=O)c1cc2c(cc1N)OCCO2 | 1.0 | 3.7 | -1.0 | -10.8 | -0.2 | -22.7
CS(=O)(=O)c1ncc(Cl)c(C(=O)Nc2ccc(OC(F)F)cc2)n1 | -5.3 | -1.1 | 6.3 | -91.2* | 17.2 | -90.7
CC(C)CNS(=O)(=O)c1ccc(CCC(=O)NCCc2ccccc2)cc1 | -7.5 | 0.3 | -0.8 | 4.4 | -10.1 | 12.4
C/C(Cl)=C/Cc1c(C)[nH]c2ccc(C)cc2c1=O | -4.3 | -0.1 | 1.6 | 24.1 | 7.4 | 58.2*
COC(=O)Cc1ccc2sc(-c3ccccc3)nc2c1 | -12.8 | -2.8 | -0.2 | 29.8 | 38.6 | 61.5*
CN(C)Cc1csc(Nc2ccc(C(=O)c3ccccc3)cc2)n1 | nt | nt | 1.1 | nt | nt | nt
Cc1ccc(SCc2cn3cc(Cl)ccc3n2)cc1 | -1.1 | -3.8 | 1.8 | 22.3 | 1.4 | 54.2*
SMILES | dFosB act | HSP90 inh | MPTP block | HSF1 inhib | Platelet DG rel | HSF-1 act
COc1ccc(-c2noc(N3CCC(C(=O)NCCCN4CC(C)CC(C)C4)CC3)n2)cc1 (stereo not drawn) | -10.3 | -0.1 | -0.5 | -76.6* | 7.0 | -82.3
CC1CCc2sc3ncnc(N4CCN(CCO)CC4)c3c2C1 (stereo not drawn) | -7.2 | -3.4 | 1.6 | 0.3 | 9.9 | 5.5
c1c2c(cc3sc(N4CCOCC4)nc13)OCO2 | -3.7 | 2.0 | -1.4 | 11.0 | 22.6 | 41.0
Oc1c(Cl)cc(Cl)cc1C=Nc1cc(C(F)(F)F)ccc1N1CCc2ccccc2C1 | -20.6 | 14.2 | 9.5 | 36.8 | 12.5 | 69.9*
Cc1ccc(C)c(NC(=O)CSc2nnc(CSc3nc(C)cc(C)n3)n2Cc2ccco2)c1 | -3.1 | 6.3 | 1.0 | 15.3 | -0.8 | 66.1*
OC(c1ccccc1)c1nc(-c2ccccc2)cs1 (stereo not drawn) | nt | nt | 1.0 | nt | nt | nt
NNC(=O)CNC(=O)CNS(=O)(=O)c1ccccc1 | -4.4 | -1.3 | 0.2 | -77.8* | -17.1 | -83.3
COC(=O)c1c(NC(=O)C2CC(=O)NN2Cc2ccccc2)sc(C)c1C (stereo not drawn) | -0.3 | 0.8 | -10.1 | 10.3 | 59.9* | 5.9
Cc1coc2cc3oc(=O)c(CCC(=O)NCCN4CCOCC4)c(C)c3cc12 | -10.7 | -1.1 | 0.8 | 11.4 | -5.2 | 7.0
COc1ccc(S(=O)(=O)Nc2nc3ccccc3s2)cc1 | 6.0 | -1.6 | 0.7 | -2.0 | 1.1 | 5.9
CC(C)(C)C(=O)Nc1sc2c(c1C#N)CCN(Cc1ccccc1)C2 | 2.0 | -2.6 | -0.2 | 17.7 | 5.2 | 57.2*
CCCCn1c(=O)[nH]c(=O)c2c1nc(Cn1ncc(Cl)c(Cl)c1=O)n2CCC | -10.7 | 4.0 | -1.2 | -93.0* | 15.6 | -93.3
O=C(CC[C@H]1O[C@@H](n2ccc(=O)[nH]c2=O)[C@H](O)[C@@H]1O)NC1CCN(Cc2ccccc2)C1 (stereo partly drawn) | nt | nt | -0.6 | nt | nt | nt
COc1ccc(N)c2c1C(=O)c1ccccc1C2=O | -25.8 | -1.3 | 10.6 | 30.5 | 9.6 | 54.3*
C/C(=N\OC(=O)c1ccc(F)cc1)c1ccc(F)c(F)c1 | -5.2 | 4.5 | -1.0 | 19.9 | 9.5 | 53.7*
CCOc1cc(/C=N\Nc2ccc([N+](=O)[O-])cc2)ccc1OCC(=O)Nc1ccc(C)c(C)c1 | 6.8 | 0.0 | -2.0 | -2.4 | 9.5 | 11.3
OCC1CSC(=S)N1Cc1ccccc1 (stereo not drawn) | nt | nt | -0.8 | nt | nt | nt
CC1(C)OC(=O)C2=C(C[C@@H](C3CCCCC3)O[C@H]2c2ccc(Cl)cc2)O1 | nt | nt | 1.3 | nt | nt | nt
COC(=O)c1ccccc1NC(=O)CCC(=O)N1CC(C)Oc2ccc(C)cc21 (stereo not drawn) | -5.4 | -1.0 | -1.9 | 4.2 | 4.3 | 12.9
Cc1cc2cc3c(cc2nc1SCC(=O)N1c2ccccc2CC1C)OCO3 (stereo not drawn) | -3.8 | 16.8* | 2.2 | -0.7 | 5.1 | 14.0
CC(=O)Nc1c(C(=O)c2ccc(F)cc2)oc2ccccc12 | -3.2 | -1.6 | 1.2 | -0.8 | -0.2 | 5.8
Clc1ccc(-c2cn3cc(Br)ccc3n2)cc1Cl | 11.6 | -1.1 | 1.2 | -18.5 | -0.1 | -15.7
COc1ccc(/C=C2\SC(=N)N(c3ccc(F)cc3)C2=O)cc1OC | 44.5* | 2.1 | -2.7 | -0.5 | 11.8 | -2.3
O=C(N/N=C/c1ccc(O)cc1)/C(=C/c1ccccc1)CCO | -0.7 | 3.3 | 4.6 | 13.7 | -3.0 | 20.7
COc1ccc(C(CNC(=O)c2oc3ccc(F)cc3c2C)N2CCCCC2)cc1 (stereo not drawn) | 7.5 | 0.9 | -0.1 | -0.8 | -0.4 | -1.6
